In the library only some 14% were active in any assay of this set; here they are far more common.
HCMV antiviral: qHTS Assay for inhibitors of the human cytomegalovirus (HCMV) | HFF cells, HCMV-luciferase reporter, 72 h; hits give low values | activity change, negative = inhibition, % at 57.5 µM | 410,000 compounds, 4.5% hits | AID 1259415, 2018; in the data active = activity change below about -60%; inconclusive = no clear call, values can overlap the other calls; inactive = above about -39%
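After 16 h attachment at 37C, HFF cells received test compound and HCMV-luciferase (1 PFU/cell); reporter luminescence read 72 h later, data normalized against buffer-only and known inhibitor Salinomycin.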
Giardia FBPA inh: qHTS Assay for Inhibitors of Fructose-1,6-bisphosphate Aldolase from Giardia Lamblia; AID 2451, 2010; purified Giardia FBPA; Potency, µM (doses to about 59.6 µM), for inactives: at the highest dose activity, negative = inhibition, hits mostly inhibitors; 290,000 compounds, 0.71% hits; note: potency is the fitted concentration of half-maximal effect; nearly all actives have a fitted effect of over 55% in size
Target sequence (A8B2U2 whole entry, looked up): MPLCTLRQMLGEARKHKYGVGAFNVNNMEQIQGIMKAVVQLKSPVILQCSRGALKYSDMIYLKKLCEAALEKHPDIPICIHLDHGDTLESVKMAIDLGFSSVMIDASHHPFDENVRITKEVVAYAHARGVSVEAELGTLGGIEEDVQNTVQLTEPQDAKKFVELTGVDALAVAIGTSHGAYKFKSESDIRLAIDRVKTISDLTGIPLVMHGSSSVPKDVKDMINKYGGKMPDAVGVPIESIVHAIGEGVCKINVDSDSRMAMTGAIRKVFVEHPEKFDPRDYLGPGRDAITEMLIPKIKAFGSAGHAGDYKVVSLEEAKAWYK
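Giardia FBPA (40 nM reagent) was preincubated 10 min at RT with compound (up to 57.5 uM final), then substrate plus GAPDH/TPI/NAD/arsenate coupling system with diaphorase/resazurin was added; resorufin fluorescence (525/598 nm) was read after 20 min.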
Pf growth 96h: Primary qHTS for delayed death inhibitors of the malarial parasite plastid, 96 hour incubation | P. falciparum luciferase reporter growth, 96 h | Potency, µM (doses to about 28.7 µM), for the others: at the highest dose activity change, negative = inhibition, actives largely listed as inhibitors | 320,000 compounds, 6.9% hits | AID 504834, 2011; note: potency is the fitted concentration of half-maximal effect
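Parasite growth measured via integrated firefly luciferase reporter in P. falciparum. Infected erythrocytes at 2% hematocrit, 0.05% parasitemia final were treated 96 hours at 37 C under 5% CO2, and luminescence was read.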
Pf growth 48h: Primary qHTS for delayed death inhibitors of the malarial parasite plastid, 48 hour incubation; P. falciparum luciferase growth in erythrocytes, 48 h; Potency, µM (titrated, usually from 28.7 µM), for inactives: top-dose activity change, negative = inhibition, actives largely listed as inhibitors; 310,000 compounds, 5.9% hits; note: potency is the fitted concentration of half-maximal effect
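Cell-based growth assay: transgenic P. falciparum expressing firefly luciferase, cultured in red cells within RPMI 1640 containing 0.5% w/v Albumax, 24 mM bicarbonate and gentamycin. A drop in luciferase activity indicates inhibition.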
Sm TGR inh: qHTS Assay for the Inhibitors of Schistosoma Mansoni Peroxiredoxins | Schistosoma mansoni thioredoxin glutathione reductase (TGR), Q962Y6 | purified TGR, DTNB reduction, TNB absorbance 405 nm | Potency, µM (titrated, usually from 114 µM), for the others: top-dose activity change, negative = inhibition, actives largely listed as inhibitors | 360,000 compounds, 3% hits; note: potency is the fitted concentration of half-maximal effect; nearly all actives have a fitted effect of over 60% in size
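TGR 20 nM + NADPH 100 uM (dispensed conc.), cpd preinc 15 min RT; start with NADPH (500 uM addition) then DTNB (15 mM addition). Kinetic TNB absorbance, 405 nm filter. Four-parameter Hill fit across titration.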
The depositor's hits bear a star; ? = inconclusive; nt = no result given; [ ] = remark or other dose. Unless noted, calls come from the whole dose curve; as a rule, active = well fitted curve in the direction sought with a large enough effect; inconclusive = small, poorly fitted or top-dose-only effect, or another doubt; inactive = no such curve, though single readings can be large; an effect the other way counts as inactive or inconclusive. % is set by controls: 0 for no effect and ±100 for the full control effect.

SMILES	HCMV antiviral	Giardia FBPA inh	Pf growth 96h	Pf growth 48h	Sm TGR inh
Cc1cccc(OCCCSc2nc3ccccc3[nH]2)c1	-32	-3%	0%	23%	7%
COC(=O)CCC(=O)Nc1cccc([N+](=O)[O-])c1	-5	1%	12µM*	14%	0%
Cc1cc(OCC(=O)NCCc2ccc(Cl)cc2)c2c(C)cc(=O)oc2c1	-29	10%	4%	37%	-4%
Cn1c(-c2nonc2N)nc2ccccc21	-11	-3%	10µM*	25%	9%
C=CCN1C(=O)C2(NNc3ccccc3O2)c2ccccc21 (stereo not drawn)	33	-22%	12µM*	nt	6%
COc1ccc(C2=NC(=O)/C(=C\c3cc(OC)c(OC)c(OC)c3)O2)cc1	48	-5%	0.93µM*	16%	-1%
COC(=O)c1ccc(C2C(C(=O)c3cc4ccccc4o3)=C(O)C(=O)N2c2cc(C)on2)cc1 (stereo not drawn)	-8	nt	7.4µM*	9.3µM*	-34%
COc1ccc(NS(=O)(=O)c2ccc(O)c(NC(=O)c3ccc(S(=O)(=O)N4CCCCCC4)cc3)c2)cc1	16	2%	8%	23%	13%
CCCCN(C(=O)c1ccc([N+](=O)[O-])s1)c1c(N)n(CCCC)c(=O)[nH]c1=O	-16	nt	?	10µM*	-18%
CCSc1n[nH]c(=O)n1C	30	nt	nt	nt	nt
c1nc2nc(Nc3ccc(N4CCOCC4)cc3)nc(NC3CCCCC3)c2[nH]1	nt	-6%	nt	nt	nt
COC(=O)c1ccc(C(NC(=O)OCc2ccccc2)/C(=C/[C@@H](C)C(=O)NCc2ccc(OC)c(O)c2)c2cccnc2)cc1 (stereo partly drawn)	nt	-11%	nt	nt	nt
O=C(NC(NC(=S)N1CCOCC1)C(Cl)(Cl)Cl)c1cccc2ccccc12 (stereo not drawn)	13	-4%	51%	2.9µM*	-16%
Cc1ccc(CSCC(=O)NCCc2ccccc2)cc1	-100*	3%	-16%	22%	-6%
C[C@]12CC[C@H]3c4ccc(O)cc4CC[C@@H]3[C@H]1CC[C@@H]2OP(=O)(O)O	nt	nt	-7%	-12%	nt
O=C(c1ccco1)N1CCN(C(=O)C(Cc2ccccc2)NS(=O)(=O)c2cccs2)CC1 (stereo not drawn)	24	0%[12.9 µM]	12%	18%	25µM*
COc1cc(/C=N/NC(=O)NC23CC4CC(CC(C4)C2)C3)ccc1OCC(N)=O	-5	7%	5.9µM*	9.3µM*	10%
CC(=O)c1ccc(N2CCN(c3ncnc4c3nc3n4CCCC3)CC2)cc1	-86*	nt	nt	nt	3%
COc1ccc2c(c1)CC/C(=C/c1cc(OC)c(OC)c(OC)c1)C2=O	4	0%	15µM*	?	1%
Cc1ccc(CNC(=O)CN2C(=O)C3(OCCCO3)c3ccccc32)cc1	-1	3%	10µM*	-4%	0%
CCn1cc(CN2CCC(C(=O)Nc3ccc(Oc4ccccc4F)cc3)CC2)c(C)n1	-35	nt	?	?	0%
CCOc1ccc(S(=O)(=O)NCCC(=O)N2CCN(C(C)=O)CC2)cc1	-17	nt	nt	nt	nt
COC(=O)Nc1sc2c(c1C(=O)N1CCOCC1)CCC(C)C2 (stereo not drawn)	-15	-27%	-24%	0%	45µM*
CCOC(=O)N1CCN(S(=O)(=O)c2ccc(C(=O)Nc3nnc(CSC)o3)cc2)CC1	-11	?	-9%	23%	-11%
Cc1ccc(NC(=O)CCl)c(C)c1	-24	0%	10µM*	1.9µM*	25µM*
SMILES	HCMV antiviral	Giardia FBPA inh	Pf growth 96h	Pf growth 48h	Sm TGR inh
Nc1cc(C(=O)N2CCN(c3ccc([N+](=O)[O-])cc3)CC2)ccc1N1CC2CC(C1)c1cccc(=O)n1C2 (stereo not drawn)	-11	nt	?	?	6%
CC(=O)N(CCc1cccc(C)c1)Cc1cc2cc(C)ccc2[nH]c1=O	-25	-7%	251%	-4%	?
CCOC(=O)N1CCN(C(=O)CN(c2ccccc2OC)S(=O)(=O)c2ccc(C)cc2)CC1	-11	-3%	12µM*	?	-10%
COc1ccc(NC(=O)c2cc(-c3ccccn3)nc3ccccc23)c(OC)c1	4	nt	nt	nt	nt
CC(=O)c1c(O)ccc2c(-c3ccccc3)cc(=O)oc12	-39	12%	15%	12%	1%
COc1ccc(C)cc1NC(=O)Nc1cnccn1	14	4%	?	?	nt
COc1cc(C(=O)Nc2ccc(C)cc2)c2ccccc2n1	-60*	0%	17%	-14%[0.00184 µM]	-11%
COc1cccc(C(=O)N2CCN(Cc3ccccc3C(F)(F)F)CC2)c1	15	?	1.5µM*	-1%	0%
O=[N+]([O-])c1cc2c(cc1Br)-c1ccccc1C2	-21	nt	nt	nt	nt
Cc1sc2c(c1C)C(c1cccs1)=NCC(=O)N2CC(=O)NCc1cccs1	-10	0%	nt	?	-1%
CCOc1cc(C(c2c(C)[nH][nH]c2=O)c2c(C)[nH][nH]c2=O)cc([N+](=O)[O-])c1O	5	-22%	27%	-15%	-28%
CC(=O)Nc1ccc(S(=O)(=O)Nc2nc3ccccc3nc2Nc2ccc(O)c(C(=O)O)c2)cc1	-25	?	18%	23%	-27%
O=C(Nc1ccc2nc(C3CC3)n(Cc3ccc(F)cc3)c(=O)c2c1)c1ccco1	-69*	4%	nt	1.9µM*	1%
O=Cc1ccc2c(c1)OCCOCCOCCOCCO2	-13	nt	nt	nt	nt
CC(C(=O)N1CCOCC1)c1ccc([N+](=O)[O-])cc1 (stereo not drawn)	19	-1%	35%	6%	-5%
Cc1ccc(C)c(NC(=O)CN(C)C(=O)c2cc3ccccc3o2)c1	10	-3%	3.3µM*	2.3µM*	0%
CCNC(=O)C1(C)CCN1Cc1cc(-c2ccccc2)n(C)n1 (stereo not drawn)	-9	nt	nt	nt	nt
COc1ccc(NC(=S)N(CCCN2CCOCC2)Cc2cn(C)c3ccccc23)cc1	-98*	2%	?	?	3%
S=c1[nH]nc(-c2cccnc2)n1C1CCCCC1	2	-23%	6%	5%	4%
CC(C)c1ccc(OCc2ccc(C(=O)O)o2)cc1	-10	?	244%	1µM*	-34%
CCCNc1nc2nc3ccccn3c(=O)c2cc1C(=O)NCCN1CCOCC1	-11	-3%	11%	15µM*	0%
CC(=O)C[C@H](O)CC(=O)[C@H]1OC(=O)[C@H](C)C/C=C\Cc2ccccc21	21	nt	34%	71%	4%
Cc1sc2ncn(CC(=O)N(C)c3ccc(C(C)C)cc3)c(=O)c2c1S(=O)(=O)N1CCC(C)CC1	-11	nt	nt	nt	-21%
O=C1CCC/C=C/C[C@H](CC(=O)N(CCO)Cc2ccccc2)C(=O)N[C@@H](Cc2ccccc2)CO1	3	nt	nt	nt	nt
